Results published in PubChem BioAssay.
For some of these results: Measured potencies and affinities stand elsewhere. Active and inactive are the calls of the source. Unless noted, the rule behind the calls is not given here.

Columns and labels:
[1] = antimalarial activity against Dd2 strain (AID 2302;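 active = growth inhibition above 50% at the single 2 µM test dose, taken to imply half-maximal potency below 2 µM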;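 note: 0% = DMSO untreated growth and 100% = chloroquine plus artemisinin killed control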); details: P. falciparum Dd2 in RBCs, LDH growth readout, 72 h; at 2 µM; hits give high values
[2] = human hepatoma cell viability loss – ATP luminescence, cytotoxicity control for P. falciparum antimalarial project, primary screen (AID 2303;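 active = inhibition above 50%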;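 note: 0% = DMSO wells and 100% = digitonin-killed cells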); details: HepG2 viability, 24-48 h, at 10 µM, hits give high values
[3] = molecular target: L-lactate dehydrogenase (Plasmodium falciparum (isolate CDC / Honduras)) (UniProt Q27743); experiment: PfLDH activity inhibition – cell lysate, 3D7 strain, counter-screen for P. falciparum growth inhibition project (AID 2304);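 note: 0% = vehicle and 100% = reference inhibitor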; details: P. falciparum 3D7 crude extract, LDH APAD/NBT absorbance; at 2 µM; hits give high values
[4] = inhibition of 3D7 malaria parasite growth – strain 3D7 (AID 2306);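 note: 0% = DMSO wells and 100% = chloroquine plus artemisinin control wells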; details: P. falciparum 3D7 erythrocytic growth, LDH absorbance, 72 h; at 2 µM; hits give high values
[5] = molecular target: Calcium-dependent protein kinase 1 (Plasmodium falciparum (isolate 3D7)) (UniProt P62344); experiment: PfCDPK1 kinase inhibitors, biochemical, TCAMS library (AID 1159585; cut-off not given, nearly all actives have IC50 up to about 0.98 µM;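 note: inhibitors leave more ATP so luminescence rises with inhibition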); details: recombinant PfCDPK1, Kinase-Glo ATP depletion luminescence
[6] = molecular target: Plasmodium falciparum protein kinase 6 (PK6, PF3D7_1337100) (UniProt Q8IDW1); experiment: PfPK6 kinase inhibitors, biochemical, TCAMS library (AID 1159586); details: recombinant PfPK6, Kinase-Glo ATP depletion luminescence
[7] = molecular target: Protein kinase 7 (PK7), Plasmodium falciparum 3D7 (PF3D7_0213400) (UniProt Q7YTF7); experiment: inhibition of Plasmodium PK7 catalytic activity – biochemical, TCAMS antimalarial set, Kinase-Glo luminescence (AID 1159587); details: recombinant PfPK7, Kinase-Glo ATP depletion luminescence
[8] = molecular target: Calcium-dependent protein kinase 4 (Plasmodium falciparum (isolate 3D7)) (UniProt Q8IBS5); experiment: PfCDPK4 kinase inhibitors, biochemical, TCAMS library (AID 1159588; cut-off not given, nearly all actives have IC50 up to about 0.91 µM); details: recombinant PfCDPK4, Kinase-Glo ATP depletion luminescence
Chain of Calcium-dependent protein kinase 4 (Plasmodium falciparum (isolate 3D7)) (Q8IBS5 whole entry, looked up): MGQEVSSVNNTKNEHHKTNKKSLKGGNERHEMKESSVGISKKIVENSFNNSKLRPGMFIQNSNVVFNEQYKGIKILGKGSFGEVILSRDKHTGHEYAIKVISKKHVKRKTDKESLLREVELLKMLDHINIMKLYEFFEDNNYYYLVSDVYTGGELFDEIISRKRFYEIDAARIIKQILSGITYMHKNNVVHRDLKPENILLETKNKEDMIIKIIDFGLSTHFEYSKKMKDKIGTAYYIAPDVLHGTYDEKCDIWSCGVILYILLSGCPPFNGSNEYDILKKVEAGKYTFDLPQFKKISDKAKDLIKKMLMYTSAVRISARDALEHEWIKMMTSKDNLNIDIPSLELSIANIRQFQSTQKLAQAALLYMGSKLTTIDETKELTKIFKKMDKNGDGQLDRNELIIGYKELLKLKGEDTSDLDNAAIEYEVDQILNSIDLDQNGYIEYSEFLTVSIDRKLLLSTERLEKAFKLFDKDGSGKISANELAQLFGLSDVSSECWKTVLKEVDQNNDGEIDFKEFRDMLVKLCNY

Chain of L-lactate dehydrogenase (Plasmodium falciparum (isolate CDC / Honduras)) (Q27743 whole entry, looked up): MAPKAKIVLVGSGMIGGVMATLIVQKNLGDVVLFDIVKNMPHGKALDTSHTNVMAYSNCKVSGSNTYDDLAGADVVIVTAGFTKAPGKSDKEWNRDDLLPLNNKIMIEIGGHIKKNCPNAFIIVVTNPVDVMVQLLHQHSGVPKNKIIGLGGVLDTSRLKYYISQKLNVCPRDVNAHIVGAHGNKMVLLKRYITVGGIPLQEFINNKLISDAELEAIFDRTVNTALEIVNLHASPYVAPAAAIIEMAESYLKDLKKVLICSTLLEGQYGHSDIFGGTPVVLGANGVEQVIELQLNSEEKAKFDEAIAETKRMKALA
Chain of Calcium-dependent protein kinase 1 (Plasmodium falciparum (isolate 3D7)) (P62344 whole entry, looked up): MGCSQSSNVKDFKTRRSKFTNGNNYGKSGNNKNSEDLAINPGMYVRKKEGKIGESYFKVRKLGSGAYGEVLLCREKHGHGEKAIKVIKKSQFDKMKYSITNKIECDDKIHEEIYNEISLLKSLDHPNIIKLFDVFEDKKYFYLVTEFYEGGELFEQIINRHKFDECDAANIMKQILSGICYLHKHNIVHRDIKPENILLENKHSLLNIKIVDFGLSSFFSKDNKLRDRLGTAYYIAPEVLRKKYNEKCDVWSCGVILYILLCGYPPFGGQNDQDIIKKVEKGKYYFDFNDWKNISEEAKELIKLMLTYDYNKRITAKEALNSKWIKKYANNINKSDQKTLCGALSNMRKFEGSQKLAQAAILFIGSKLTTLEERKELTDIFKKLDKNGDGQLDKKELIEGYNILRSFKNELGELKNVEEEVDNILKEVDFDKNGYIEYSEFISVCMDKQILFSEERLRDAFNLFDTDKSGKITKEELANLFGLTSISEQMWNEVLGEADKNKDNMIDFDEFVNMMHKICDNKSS
Chain of Protein kinase 7 (PK7), Plasmodium falciparum 3D7 (PF3D7_0213400) (Q7YTF7 1-343): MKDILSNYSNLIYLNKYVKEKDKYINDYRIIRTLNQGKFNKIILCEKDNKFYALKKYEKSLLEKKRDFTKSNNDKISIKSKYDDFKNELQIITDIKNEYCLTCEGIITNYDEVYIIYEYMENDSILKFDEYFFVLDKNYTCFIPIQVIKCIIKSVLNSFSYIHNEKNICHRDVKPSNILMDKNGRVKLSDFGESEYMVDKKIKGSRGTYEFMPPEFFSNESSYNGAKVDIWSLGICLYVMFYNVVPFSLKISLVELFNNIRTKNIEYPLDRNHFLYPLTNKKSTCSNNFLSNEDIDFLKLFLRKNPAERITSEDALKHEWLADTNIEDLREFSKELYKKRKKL
Chain of Plasmodium falciparum protein kinase 6 (PK6, PF3D7_1337100) (Q8IDW1 1-305): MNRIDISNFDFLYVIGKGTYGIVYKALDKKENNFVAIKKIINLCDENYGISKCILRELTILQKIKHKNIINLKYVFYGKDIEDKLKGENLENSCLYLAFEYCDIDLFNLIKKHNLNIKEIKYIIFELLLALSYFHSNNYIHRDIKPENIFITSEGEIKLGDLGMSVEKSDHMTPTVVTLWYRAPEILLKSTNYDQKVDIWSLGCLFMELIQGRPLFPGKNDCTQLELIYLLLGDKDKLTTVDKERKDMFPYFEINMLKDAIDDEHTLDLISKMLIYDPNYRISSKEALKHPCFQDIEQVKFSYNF

Oc1ccc2[nH]cc(C3CCN(CCCNCc4ccc(-c5ccccc5)cc4)CC3)c2c1
inactive: growth inhibition [1] -1% | inhibition [2] 22% | inhibition [3] -4% | outcome [5] | outcome [6] | outcome [7] | outcome [8]
active: growth inhibition [4] 101%

OCC1CCN(Cc2cccc(-c3ccc(-c4nc5ccc(C(F)(F)F)cc5[nH]4)cc3)c2)CC1
inactive: inhibition [2] 25% | inhibition [3] -3% | outcome [5] | outcome [6] | outcome [7] | outcome [8]
active: growth inhibition [1] 95% | growth inhibition [4] 101%

Cc1cccc2[nH]c(-c3cccc(-c4ccc(NC(=O)Nc5ccc(Cl)cc5)cc4)c3)nc12
inactive: inhibition [3] 0% | outcome [5] | outcome [6] | outcome [7] | outcome [8]
active: growth inhibition [1] 96% | inhibition [2] 63% | growth inhibition [4] 100%

N#CCCN1CCN(Cc2cccc(-c3ccc(-c4nc5ccc(F)cc5[nH]4)cc3)c2)CC1
inactive: growth inhibition [1] 35% | inhibition [2] 18% | inhibition [3] -2% | outcome [5] | outcome [6] | outcome [7] | outcome [8]
active: growth inhibition [4] 100%

COc1ccc2ccccc2c1CCCCN1CCN(CC(c2ccc(F)cc2)N2CCN(C(C)C)CC2)CC1 (stereo not drawn)
inactive: inhibition [3] 2% | outcome [5] | outcome [6] | outcome [7] | outcome [8]
active: growth inhibition [1] 83% | inhibition [2] 92% | growth inhibition [4] 100%

COc1ccc2c(c1)OC(C)(C)CC2=NOS(=O)(=O)c1ccc(C)cc1
inactive: growth inhibition [1] 12% | inhibition [2] 10% | inhibition [3] 4% | outcome [5] | outcome [6] | outcome [7] | outcome [8]
active: growth inhibition [4] 97%

O=C(CN1CCCCC1)Nc1ccc(Nc2nccc(NCC(O)c3ccccc3)n2)cc1 (stereo not drawn)
inactive: inhibition [3] 3% | outcome [5] | outcome [6] | outcome [7] | outcome [8]
active: growth inhibition [1] 95% | inhibition [2] 62% | growth inhibition [4] 101%

COc1cccc(CNC[C@@H](O)[C@H](Cc2ccccc2)NC(=O)c2cc(N3CCCC3=O)c3[nH]cc(C(C)C)c3c2)c1
active: growth inhibition [1] 98% | growth inhibition [4] 96%
inactive: inhibition [2] 5% | inhibition [3] 3% | outcome [5] | outcome [6] | outcome [7] | outcome [8]

Cc1ccnc2nc(C(=O)Nc3cc(C(F)(F)F)ccc3N3CCCCC3)nn12
active: growth inhibition [1] 94% | growth inhibition [4] 96%
inactive: inhibition [2] 7% | inhibition [3] -5% | outcome [5] | outcome [6] | outcome [7] | outcome [8]

CCCCCCCN1CCC(CC(=O)Nc2ccnc3ccc(OC)cc23)CC1
active: growth inhibition [1] 52% | growth inhibition [4] 97%
inactive: inhibition [2] 15% | inhibition [3] -2% | outcome [5] | outcome [6] | outcome [7] | outcome [8]

CC(C)Oc1cc(-c2ccc(S(C)(=O)=O)cc2)nc(N(Cc2cccc(F)c2F)Cc2cccc(F)c2F)n1
active: growth inhibition [1] 99% | growth inhibition [4] 101%
inactive: inhibition [2] 10% | inhibition [3] 4% | outcome [5] | outcome [6] | outcome [7] | outcome [8]

O=C(Nc1ccc(SC(F)(F)F)cc1)Nc1ccc(Cl)c(Cl)c1
active: growth inhibition [1] 99% | growth inhibition [4] 98%
inactive: inhibition [2] 15% | inhibition [3] 4% | outcome [5] | outcome [6] | outcome [7] | outcome [8]

Cc1cc2[nH]c(-c3ccc(C(=O)NCCCN4CCN(c5cccc(Cl)c5)CC4)cc3)nc2cc1Cl
active: growth inhibition [1] 73% | growth inhibition [4] 98%
inactive: inhibition [2] 1% | inhibition [3] 6% | outcome [5] | outcome [6] | outcome [7] | outcome [8]

Cc1cccc2nc(C(=O)Nc3nc(CN4CCC(C)CC4)cs3)cn12
inactive: inhibition [2] -27% | inhibition [3] 0% | outcome [5] | outcome [6] | outcome [7] | outcome [8]
active: growth inhibition [1] 80% | growth inhibition [4] 94%

Cc1cc2nc(-c3ccc(SCC(=O)Nc4ccc5c(c4)OCCO5)nc3)[nH]c2cc1C
active: growth inhibition [4] 85%
inactive: growth inhibition [1] 6% | inhibition [2] 17% | inhibition [3] 9% | outcome [5] | outcome [6] | outcome [7] | outcome [8]

CC(Cc1ccc(NS(=O)(=O)c2ccc(CC(C)NCCc3cccc(Cl)c3)cc2)cc1)NCCc1cccc(Cl)c1 (stereo not drawn)
active: growth inhibition [4] 100%
inactive: growth inhibition [1] 38% | inhibition [2] 12% | inhibition [3] 4% | outcome [5] | outcome [6] | outcome [7] | outcome [8]

CC(O)C1CCCCN1C(=O)c1cccc(-c2cccc(-c3nc4ccccc4[nH]3)c2)c1 (stereo not drawn)
inactive: inhibition [2] 20% | inhibition [3] -4% | outcome [5] | outcome [6] | outcome [7] | outcome [8]
active: growth inhibition [1] 76% | growth inhibition [4] 99%

CCCCCCCCOc1c(OCC)cc(Cc2cnc(N)nc2N)cc1OCC
inactive: growth inhibition [1] -1% | inhibition [2] 25% | inhibition [3] 3% | outcome [5] | outcome [6] | outcome [7] | outcome [8]
active: growth inhibition [4] 80%

Oc1cccc(/C=N/Nc2ccnc3cc(Cl)ccc23)c1
active: growth inhibition [1] 95% | growth inhibition [4] 104%
inactive: inhibition [2] -9% | inhibition [3] 0% | outcome [5] | outcome [6] | outcome [7] | outcome [8]

Cc1ccc(O)c(Nc2c3c(c(C#N)c4nc5ccccc5n24)CCC3)c1
active: growth inhibition [4] 85%
inactive: growth inhibition [1] 2% | inhibition [2] 7% | inhibition [3] -3% | outcome [5] | outcome [6] | outcome [7] | outcome [8]

O=C(CSc1nccn1C1CCCC1)Nc1cc(C(F)(F)F)ccc1Cl
inactive: inhibition [2] -4% | inhibition [3] -2% | outcome [5] | outcome [6] | outcome [7] | outcome [8]
active: growth inhibition [1] 94% | growth inhibition [4] 96%

CC(NCC(O)Cn1c2ccccc2c2ccccc21)c1ccccc1 (stereo not drawn)
inactive: inhibition [2] 37% | inhibition [3] 9% | outcome [5] | outcome [6] | outcome [7] | outcome [8]
active: growth inhibition [1] 85% | growth inhibition [4] 96%

O=C(Cc1ccc(NC(=O)c2ccc(O)c(-c3ccc(Cl)c(Cl)c3)c2)cc1)NCCN1CCCCC1
active: growth inhibition [1] 63% | growth inhibition [4] 95%
inactive: inhibition [2] 12% | inhibition [3] -4% | outcome [5] | outcome [6] | outcome [7] | outcome [8]

N#CCCN1CCN(Cc2cccc(-c3ccc(-c4nc5ccc(C(F)(F)F)cc5[nH]4)cc3)c2)CC1
active: growth inhibition [1] 63% | growth inhibition [4] 101%
inactive: inhibition [2] 23% | inhibition [3] 4% | outcome [5] | outcome [6] | outcome [7] | outcome [8]

CN1CCN(CCCCNc2c3ccccc3nc3ccccc23)CC1
active: growth inhibition [4] 101%
inactive: growth inhibition [1] -7% | inhibition [2] 37% | inhibition [3] 4% | outcome [5] | outcome [6] | outcome [7] | outcome [8]

COc1cc(NC(=O)c2cccs2)c(C(=O)NCc2ccc(C)cc2)cc1OC
active: growth inhibition [1] 88% | growth inhibition [4] 93%
inactive: inhibition [2] 3% | inhibition [3] -2% | outcome [5] | outcome [6] | outcome [7] | outcome [8]

Fc1cccc(C=NNc2ccnc3cc(Cl)ccc23)c1
active: growth inhibition [1] 91% | growth inhibition [4] 99%
inactive: inhibition [2] 6% | inhibition [3] -7% | outcome [5] | outcome [6] | outcome [7] | outcome [8]

NC1=NC2(CCCCC2)N(OCCCOc2cc(Cl)c(Cl)cc2Cl)C(N)=N1
inactive: inhibition [3] -11% | outcome [5] | outcome [6] | outcome [7] | outcome [8]
active: growth inhibition [1] 98% | inhibition [2] 62% | growth inhibition [4] 94%

Cc1[nH]c(C)c(-c2ccc(OCCCCSc3ccncc3)cc2)c(=O)c1Br
inactive: inhibition [2] -3% | inhibition [3] -2% | outcome [5] | outcome [6] | outcome [7] | outcome [8]
active: growth inhibition [1] 97% | growth inhibition [4] 97%

O=[N+]([O-])c1ccc(/C=N/Nc2cc(-c3ccccc3)nc3ccccc23)o1
inactive: growth inhibition [1] 49% | inhibition [2] 48% | inhibition [3] -5% | outcome [5] | outcome [6] | outcome [7] | outcome [8]
active: growth inhibition [4] 93%

COc1ccc2nccc([C@@H](O)CN3CCC(NC(=O)C(c4cc5ccccc5o4)N4CCC(Cc5ccccc5)CC4)CC3)c2c1 (stereo partly drawn)
active: growth inhibition [1] 82% | growth inhibition [4] 100%
inactive: inhibition [2] 11% | inhibition [3] 0% | outcome [5] | outcome [6] | outcome [7] | outcome [8]

CCCCCN1CCC(NC(=O)c2ccc(C(=O)Nc3ccc(C(C)C)cc3)cc2)CC1
inactive: growth inhibition [1] 9% | inhibition [2] 41% | inhibition [3] -4% | outcome [5] | outcome [6] | outcome [7] | outcome [8]
active: growth inhibition [4] 98%

CC(C)CNCc1cccc(-c2ccc(CN(CCCN3CCN(C)CC3)C(=O)/C=C/c3ccccc3)cc2)c1
active: growth inhibition [1] 90% | growth inhibition [4] 92%
inactive: inhibition [2] 48% | inhibition [3] -2% | outcome [5] | outcome [6] | outcome [7] | outcome [8]

NC(=O)c1cccc(Nc2nccc(Nc3ccc(Oc4c(Cl)cccc4Cl)c(Cl)c3)n2)c1
active: growth inhibition [4] 93%
inactive: growth inhibition [1] 17% | inhibition [2] 2% | inhibition [3] 5% | outcome [5] | outcome [6] | outcome [7] | outcome [8]

CC(=O)Nc1ccc(C(=O)Nc2cccc(-c3cccc(-c4nc5ccccc5[nH]4)c3)c2)cn1
active: growth inhibition [1] 100% | growth inhibition [4] 101%
inactive: inhibition [2] 3% | inhibition [3] -2% | outcome [5] | outcome [6] | outcome [7] | outcome [8]

O=C(CCc1cccc(O)c1)NCC(NCCCNc1cc(=O)c2ccccc2[nH]1)c1cc(Br)cc(Br)c1 (stereo not drawn)
active: growth inhibition [4] 86%
inactive: growth inhibition [1] 37% | inhibition [2] -6% | inhibition [3] -4% | outcome [5] | outcome [6] | outcome [7] | outcome [8]

CCCCc1cc(NCC)nc(Nc2cccc(OC)c2)n1
active: growth inhibition [1] 69% | growth inhibition [4] 97%
inactive: inhibition [2] 9% | inhibition [3] -4% | outcome [5] | outcome [6] | outcome [7] | outcome [8]

CC(C)c1ccc(C=CC(=O)N2CCC(CCN3CCC(c4c[nH]c5ccccc45)CC3)CC2)cc1
active: inhibition [2] 85% | growth inhibition [4] 93%
inactive: growth inhibition [1] 11% | inhibition [3] 4% | outcome [5] | outcome [6] | outcome [7] | outcome [8]

CCc1ccc(CN2CCC(NC(=O)c3ccc(-c4ccccc4F)s3)CC2)cc1
inactive: growth inhibition [1] 12% | inhibition [2] 35% | inhibition [3] 2% | outcome [5] | outcome [6] | outcome [7] | outcome [8]
active: growth inhibition [4] 80%

COc1ccc2nc3cc(Cl)ccc3c(NCCCO)c2c1
active: growth inhibition [1] 100% | growth inhibition [4] 100%
inactive: inhibition [2] 32% | inhibition [3] -1% | outcome [5] | outcome [6] | outcome [7] | outcome [8]

CCN1CCC(N(Cc2ccc(-c3ccc(C(F)(F)F)cc3)cc2)C(=O)Cn2c(CCc3cccc(F)c3F)cc(=O)c3ccccc32)CC1
active: growth inhibition [1] 94% | inhibition [2] 100% | growth inhibition [4] 94%
inactive: inhibition [3] 3% | outcome [5] | outcome [6] | outcome [7] | outcome [8]
